From PubChem BioAssay (NCI)
Compounds without any hit were thinned out: in the full panel of roughly 83,000, 20% have a hit.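 Cells were grown in 96-well plates and exposed to the test compound at a single concentration for 48 hours; results are reported as percent growth, with values below 10 considered active.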 Calls of active or inactive are those of the source.

Legend:
Assay in all cases: NCI-60 one-dose screen, 48 h (100 = growth as untreated, 0 = no growth, -100 = all killed)
Settings in all cases: 10 µM unless noted
[1] = test system: NCI-H23 lung
[2] = test system: NCI-H226 lung
[3] = test system: NCI-H322M lung
[4] = test system: HOP-62 NSCLC
[5] = test system: NCI-H460 lung
[6] = test system: HOP-92 NSCLC
[7] = test system: NCI-H522 lung
[8] = test system: A549/ATCC NSCLC
[9] = test system: 786-0 renal
[10] = test system: COLO 205 colon

Measured: growth

N/C(=N\c1nc2ccccc2s1)NC(=O)Nc1cccc(Cl)c1
inactive: [1] 59.4% | [2] 55.3% | [3] 53.3% | [4] 36.8% | [5] 15.1% | [6] 51.6% | [7] 17.1% | [8] 40.4% | [9] 34.8% | [10] 26.2%

COc1ccc2c(c1)O/C(=C/c1ccc(OCC(=O)c3ccccc3)cc1)C2=O
inactive: [1] 98.1% | [2] 104% | [3] 97.2% | [4] 93.6% | [5] 118% | [6] 98.6% | [7] 94.5% | [8] 93.2% | [9] 101% | [10] 129%

O=[N+]([O-])c1ccc(Sc2cccc[n+]2[O-])c2nonc12
active: [10] -67.3%
inactive: [1] 73.2% | [2] 102% | [3] 104% | [4] 101% | [5] 56.8% | [6] 96.4% | [8] 59% | [9] 92.6%

Cc1cc(/C=C\c2ccc3ccccc3[n+]2C)c(O)c2ncccc12
inactive: [4] 20.3% | [6] 19.4% | [8] 12%
active: [1] -4.98% | [2] -35.5% | [3] 8.71% | [5] 4.5% | [9] 9.72% | [10] 9.56%

COC(=O)[C@]12CC[C@@H](C)[C@H](C)[C@@H]1C1=CC[C@@H]3[C@@]4(C)C(C=O)=C[C@@](C)(COC(=O)c5ccco5)[C@@H]4C(=O)C[C@@]3(C)[C@]1(C)CC2
active: [10] -59.5%
inactive: [1] 26.3% | [2] 22.5% | [3] 69.6% | [4] 31.6% | [5] 18.1% | [6] 31.8% | [8] 10.1% | [9] 43.4%

COc1cccc2c1C(=O)c1c(O)c3c(c(O)c1C2=O)CC(O)(/C(C)=N/NC(=O)CCCCC(=O)N/N=C(\C)C1(O)Cc2c(O)c4c(c(O)c2C(OC2CC(N)C(O)C(C)O2)C1)C(=O)c1c(OC)cccc1C4=O)CC3OC1CC(N)C(O)C(C)O1 (centres undefined)
active: [1] -31.9% [5 µM] | [2] -56.1% [5 µM] | [3] -10.2% [5 µM] | [4] -1.23% [5 µM] | [5] -10.2% [5 µM] | [7] -57.7% [5 µM] | [8] -22% [5 µM] | [9] 4.75% [5 µM] | [10] -91.9% [5 µM]

CC(=O)[C@@H]1CC[C@]2(COS(=O)(=O)c3ccc(C)cc3)CC[C@]3(C)[C@H](CC[C@@H]4[C@@]5(C)CCCNC(C)(C)[C@@H]5CC[C@]43C)[C@@H]12
inactive: [1] 78.6% | [2] 86% | [3] 93.7% | [4] 87.1% | [5] 41.8% | [6] 57.6% | [8] 70.5% | [9] 89.5%
active: [10] -62.4%

Cc1ccccc1NC(=O)N/C(N)=N/c1nc(C)c(C)s1
inactive: [1] 42.7% | [2] 60% | [3] 46.2% | [4] 43.9% | [5] 10.5% | [6] 73.6% | [8] 40.2% | [9] 51.4% | [10] 10.1%

COc1ccc(/C=c2\nc3n(-c4ccccc4)c4nc5c6c(sc5c(=N)n4n-3c2=O)CCCC6)cc1
inactive: [1] 80.8% | [2] 69.2% | [3] 94.6% | [4] 88.1% | [5] 98.1% | [6] 63.4% | [8] 97.4% | [9] 99.5% | [10] 111%

CC/C=C\C[C@H](O)C/C=C1/C(=O)C=C[C@@H]1C/C=C\CCCC(=O)OC
active: [1] -7.41% | [2] -34.5% | [4] -32% | [5] -46.3% | [6] -20.5% | [8] -21.4% | [9] -49.6% | [10] -52.1%
inactive: [3] 29.3%

CC1=C(SCCC(=O)OC(C[Se]C2=C(C)C(=O)c3ccccc3C2=O)C(=O)NCCCCCC(=O)OCc2ccccc2)C(=O)c2ccccc2C1=O (centres undefined)
inactive: [1] 15.2% | [2] 93.4% | [4] 12.8% | [5] 10.9% | [6] 58.4% | [8] 22.2% | [9] 40.1% | [10] 40%
active: [3] 8.06%

COc1ccc(-c2cc(-c3cc(OC)c(OC)c(OC)c3)c(C#N)c(N3CCOCC3)n2)cc1O
inactive: [2] 108% | [3] 65.5% | [4] 68.4% | [5] 48.1% | [6] 42.8% | [8] 65.8% | [9] 68.9% | [10] 97.2%
active: [1] -6.35%

Cc1cc(N2CCCC2)nc(NCc2cc(Nc3ccnc4cc(Cl)ccc34)ccc2F)n1
active: [1] -27.8% | [3] -27.6% | [4] -69.2% | [5] -71.5% | [6] -14% | [8] -13.1% | [9] -92.7% | [10] -82.2%
inactive: [2] 24.8%

CCCCCCCCCCN(CCCCCCCCCC)CC(=O)c1ccc2cc(Br)c3ccccc3c2c1
active: [5] -65.9% | [6] -77%
inactive: [1] 47.4% | [2] 99.4% | [3] 65.7% | [4] 96.4% | [8] 82.3% | [9] 54.1% | [10] 104%

CCCCNC(=O)Oc1ccc2c(=O)c3sc4c(=O)c5ccccc5c(=O)c4c3c(=O)c2c1
active: [1] -47.6% | [2] -89% | [3] -96.8% | [4] -79.1% | [5] -74.6% | [7] -69.5% | [8] -61.8% | [9] -37% | [10] -84.9%

O=C(Nc1ccc(Nc2ccncc2)cc1)c1ccc(C(=O)Nc2ccc(Nc3ccncc3)cc2)cc1
inactive: [1] 59.2% | [2] 68.8% | [3] 71.9% | [4] 82.1% | [5] 88.2% | [6] 28.9% | [8] 69.5% | [9] 84.5% | [10] 27.7%

CN(C)c1ccc(-c2cc(-c3ccc(Nc4nc(Nc5ccc(Cl)cc5)nc(Nc5ccc(Cl)cc5)n4)cc3)no2)cc1
active: [6] -11.5% | [10] 0.291%
inactive: [1] 45% | [2] 87.1% | [3] 65.2% | [4] 63.6% | [5] 27.1% | [8] 23.1% | [9] 36.9%

COC(=O)[C@H](CSC)N(C)C(=O)[C@@H]1CSSC[C@@H](NC(=O)c2nc3ccccc3cc2O)C(=O)NCC(=O)N1C
inactive: [1] 84.9% | [2] 87.5% | [3] 100% | [4] 82.2% | [5] 59.1% | [6] 132% | [8] 59.4% | [9] 111% | [10] 16%

CC(=O)N1N=C(c2ccc(Nc3nc(Nc4ccc(F)cc4)nc(Nc4ccc(F)cc4)n3)cc2)CC1c1cccc([N+](=O)[O-])c1 (centres undefined)
inactive: [1] 78.9% | [2] 101% | [3] 85.6% | [4] 82% | [5] 102% | [6] 71.2% | [8] 91.1% | [9] 86.4% | [10] 84.9%

CC/C=C1/C(=O)C=C[C@@H]1C/C=C\CCCC(=O)O
inactive: [1] 85.5% | [2] 93.3% | [3] 113% | [4] 80.4% | [5] 97.1% | [6] 121% | [8] 87.9% | [9] 102% | [10] 108%

COc1ccc2cc(-c3cc(OC)c(OC)c(OC)c3)c(=O)oc2c1
inactive: [1] 79.8% | [2] 78.4% | [3] 103% | [4] 68.3% | [5] 84.4% | [6] 79.2% | [8] 42.1% | [9] 68.2% | [10] 83.3%

CC1(C)CC[C@]2(C(=O)N3CCOCC3)CC[C@]3(C)C(=CC[C@@H]4[C@@]5(C)CC[C@H](OC(=O)c6cccnc6)C(C)(C)[C@@H]5CC[C@]43C)[C@@H]2C1
inactive: [1] 68.9% | [2] 50.1% | [3] 88.2% | [4] 78.7% | [5] 18.3% | [6] 66.4% | [8] 47.3% | [9] 62.4% | [10] 58.4%

COc1ccc(Nc2nnc(SCc3ccccc3F)s2)cc1
inactive: [1] 95.7% | [2] 87.2% | [3] 116% | [4] 103% | [5] 111% | [7] 75.4% | [8] 102% | [9] 101% | [10] 114%

CCOC(=O)c1c(/C=C/C(=O)O)nc2ccccc2c1/C=C/c1ccccc1
inactive: [1] 50.3% | [2] 53.8% | [3] 72.7% | [4] 63.3% | [5] 28.5% | [6] 60.1% | [8] 70.7% | [9] 54.9% | [10] 84%

Cc1nc2ccccc2n1CC1NC(=O)NC1=O (centres undefined)
inactive: [1] 102% | [2] 98.4% | [3] 97.7% | [4] 93.3% | [5] 107% | [6] 115% | [8] 98.3% | [9] 101% | [10] 108%

Cc1ccc(-c2cc(-c3cccnc3)[nH]c(=O)c2C#N)cc1
inactive: [1] 103% | [2] 99.2% | [3] 103% | [4] 107% | [5] 107% | [6] 97.9% | [8] 102% | [9] 101% | [10] 118%

CC1=NOC(=O)/C1=C\c1ccc(O)cc1
inactive: [1] 102% | [2] 108% | [3] 95.2% | [4] 99.5% | [5] 109% | [6] 101% | [8] 97.4% | [9] 101% | [10] 109%

O=C1CCC2=C3C4CCCCC4C(=O)C4CCCC(OC2C1)C34 (centres undefined)
active: [1] -12.9% | [5] -18.6% | [6] -2.29% | [9] -9.63%
inactive: [2] 92.6% | [3] 18% | [4] 34.5% | [8] 48.9% | [10] 75.3%
